Screening results from PubChem BioAssay.
MEKK2 mut-MEK5 = signal of MEK5 binding to mutant human MEKK2 PB1 domain; bead flow cytometry, Alexa488-MEK5 binding to MEKK2 mutant; percent response, % at 10 µM; actives 0.35% (n = 290,000); AID 1530; in the data active = percent response above about 24%, passing the limit was not always enough
SUMO Mot1 rescue = inhibitors of SUMOylation pathway: yeast Mot1-301 growth rescue | S. cerevisiae Mot1-301 growth rescue, ATP luminescence, 38.5C; percent above DMSO median, 100 means doubled | growth rescue, % at 18.8 µM | actives 1% (n = 320,000);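 active = every valid replicate shows activation above 250% relative to neutral control wells; inactive = the rest, any valid replicate at or below 250%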
MEKK3 PB1 HTS = modulators (inhibitors or enhancers) of MEK5 binding to human MEKK3 PB1 domain; Q99759; bead-based flow cytometry, Alexa488-MEK5 binding to MEKK3; actives lie on both sides; 0 = blocked by unlabeled MEK5, 100 = vehicle; binding response (% of control), % at 10 µM; actives 1.4% (n = 290,000); AID 1529;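 active = binding response more than 3 SD above or below the average of its plate-row segment, actives on both sides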;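 also: Alexa488 bead fluorescence after subtracting the streptavidin-only scavenger bead signal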
CHT PAM = allosteric activators of human choline transporter CHT; Q9GZV3; CHT-expressing cells, membrane potential dye, choline EC20; stronger effect = higher value; LV-AA mutant CHT in HEK293 cells; B-score at 10 µM; actives 0.49% (n = 310,000); AID 488977;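 active = initial fluorescence not abnormally high and integrated response B-score, plate-corrected, over 3 SD above library mean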
Target sequence (Q9GZV3 whole entry, looked up): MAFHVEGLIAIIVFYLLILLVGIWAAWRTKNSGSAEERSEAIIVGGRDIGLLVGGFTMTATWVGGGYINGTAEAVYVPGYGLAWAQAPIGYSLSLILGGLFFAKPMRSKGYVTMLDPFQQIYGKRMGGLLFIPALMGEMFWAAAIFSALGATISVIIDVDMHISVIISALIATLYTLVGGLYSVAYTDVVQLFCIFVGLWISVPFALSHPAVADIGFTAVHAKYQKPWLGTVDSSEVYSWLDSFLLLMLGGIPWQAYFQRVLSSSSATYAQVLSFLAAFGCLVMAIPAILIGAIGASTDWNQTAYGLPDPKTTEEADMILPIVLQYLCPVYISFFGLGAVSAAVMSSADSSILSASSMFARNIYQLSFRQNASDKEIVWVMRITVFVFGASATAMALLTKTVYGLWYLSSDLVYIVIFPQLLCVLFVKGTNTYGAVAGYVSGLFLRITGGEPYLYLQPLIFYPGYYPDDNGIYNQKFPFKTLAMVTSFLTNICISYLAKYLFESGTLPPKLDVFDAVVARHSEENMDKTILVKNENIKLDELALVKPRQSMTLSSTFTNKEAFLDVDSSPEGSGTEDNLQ
CHT inh = inhibitors of human choline transporter CHT; Q9GZV3; CHT-expressing cells, membrane potential dye, choline response; stronger effect = lower value; B-score at 10 µM; actives 0.86% (n = 310,000); AID 488975;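 active = B-score over 3 SD under the library average, and starting fluorescence ratio not unusually high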;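 also: choline stimulus applied at its EC90 after an EC20 pre-addition; B-score computed on integrated fluorescence ratio after choline addition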
MEKK2wt PB1 HTS = raises or lowers MEK5 binding to wildtype human MEKK2 PB1 domain; bead flow cytometry, Alexa488-MEK5 binding to MEKK2 WT; actives lie on both sides; binding response (% of control), % at 10 µM; actives 1.1% (n = 290,000); in the data active = binding response below about 67% or above about 130%
CHT inh conf = human CHT inhibition, confirmatory screen | shares compounds with CHT inh | CHT-expressing cells, choline membrane potential dye; LV-to-AA substituted CHT, HEK293 cells | CHT activity remaining % of control (stronger effect = lower value), % at 10 µM | actives 70% (n = 2,400);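 active = choline transporter activity left, mean of duplicates at 10 µM, below buffer-only control mean minus 3 SD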;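 also: depolarization triggered by choline at its EC90 following an EC20 pre-addition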
HEK293 CHT ctr = activity in parental HEK293 cells lacking CHT; membrane potential ratio readout (active if shifted either direction beyond buffer ±3SD; no single direction) at 10 µM; actives 4% (n = 2,400); shares compounds with CHT inh; membrane potential dye, choline response; active = decrease or increase beyond buffer ±3SD;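 also: parental cells lack the transporter so any hit is non-specific; ratio is peak minus trough fluorescence over baseline after EC90 choline challenge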
Large screens that a line does not name were inactive (follow-up assays come after a bar, where shown). Rows were chosen to be rich in hits. Some 4.1% of all compounds tested hit in one or more screens of this group.

COc1ccc(C2=Nn3c(nnc3-c3ccccc3OC)SC2)cc1OC	CHT inh -6.9 | CHT inh conf 48% | HEK293 CHT ctr inactive
Cc1ccc(C(=O)Nn2c(C)nc3ccccc3c2=O)cc1C	none
CCc1cc2c(=O)n(CC)c(SC(C)C(=O)Nc3c(C)n(C)n(-c4ccccc4)c3=O)nc2s1 (configuration not stated)	CHT inh -5.6 | CHT inh conf inactive | HEK293 CHT ctr inactive
COCCNc1c(-c2ccc(OC)cc2)nc2ccc(Cl)cn12	CHT inh -9.6 | CHT inh conf inactive | HEK293 CHT ctr inactive
CC1CCN(C(=O)CCCOc2cc(=O)n(C)c3ccccc23)CC1	CHT inh -5.9 | CHT inh conf 69% | HEK293 CHT ctr inactive
O=C(c1ccccc1)N(Cc1ccco1)C1CCS(=O)(=O)C1 (configuration not stated)	none
O=C(CCN1C(=O)C2CCCCC2C1=O)Nc1nc(-c2ccccc2)cs1 (configuration not stated)	none
COc1ccc(NC(=O)CSc2nccn2Cc2ccccc2)cc1	CHT inh -5.3 | CHT inh conf 56% | HEK293 CHT ctr inactive
CCCCOC(=O)n1c(SCC(=O)N(CC)CC)nc2ccccc21	CHT inh -5.2 | CHT inh conf inactive | HEK293 CHT ctr inactive
COc1ccc(CCC(=O)Nc2nc3ccccc3[nH]2)cc1	none
COc1cccc(CNC(=O)Cc2ccc(S(=O)(=O)N3CCOCC3)s2)c1	none (no result: MEKK2 mut-MEK5, SUMO Mot1 rescue, MEKK3 PB1 HTS, MEKK2wt PB1 HTS)
N/C(=N\N=C\c1ccco1)SC1CC(=O)N(c2ccccc2)C1=O (configuration not stated)	none
O=C(Cn1[nH]c(=O)c2ccccc2c1=O)OCC(=O)N1CCc2ccccc2C1	CHT inh -5.4 | CHT inh conf inactive | HEK293 CHT ctr inactive
O=C(c1ccccc1Br)N1CCCC(c2nc(-c3cccs3)no2)C1 (configuration not stated)	CHT inh -6.3 | CHT inh conf inactive | HEK293 CHT ctr inactive
NC(=O)c1ccc(C(F)(F)F)cn1	none
C=CCn1c(SCC(=O)Nc2ccc(-c3nc4ccc(C)cc4s3)cc2)nnc1-c1ccccc1	none
CCC(CC)NC(=O)c1cc(S(=O)(=O)N2CCCCC2)ccc1N1CCOCC1	none (no result: MEKK2 mut-MEK5, MEKK3 PB1 HTS, CHT PAM, CHT inh, MEKK2wt PB1 HTS)
Cc1cc(C)n2nc(CNS(=O)(=O)c3ccc(C)c(C)c3)nc2n1	CHT inh -6.9 | CHT inh conf inactive | HEK293 CHT ctr inactive
CCn1nc(C(=O)OC(C(=O)c2c[nH]c3ccccc23)c2ccccc2)c2ccccc2c1=O (configuration not stated)	none
C=CCNc1ncnc2c1ncn2C1OC(CO)C(O)C1O (configuration not stated)	CHT inh -6 | CHT inh conf 41% | HEK293 CHT ctr inactive
CC1=C(C(=O)OC(C)C)C(c2ccc(Br)s2)NC(=O)N1C (configuration not stated)	CHT inh -5.1 | CHT inh conf 58% | HEK293 CHT ctr inactive
CCCOc1ccc(N2C(=O)CC(N3CCN(c4ccccc4F)CC3)C2=O)cc1 (configuration not stated)	none
O=S(=O)(Nc1ccc2c(c1)OCCO2)c1c(F)cccc1F	none
COc1ccc(C(=O)c2c(-c3ccc(OC)cc3)oc3ccc(-c4cc(OC)c(OC)c(OC)c4)cc23)cc1	none
CN(Cc1ccccc1)C(=O)c1[nH]cnc1C(=O)N[C@@H](Cc1ccccc1)C(=O)OC(C)(C)C	none
O=C(NC1CCCCC1)N1CCN(c2ccc(Cl)cc2)CC1	CHT inh -5.8 | CHT inh conf inactive | HEK293 CHT ctr inactive
O=C(O)CN1C(=O)/C(=C/C=C/c2ccccc2)SC1=S	CHT inh -8.5 | CHT inh conf 40% | HEK293 CHT ctr inactive
O=C(COC(=O)c1cccc(O)c1)Nc1ccc(N2CCOCC2)cc1	none (no result: MEKK2 mut-MEK5, MEKK3 PB1 HTS, CHT PAM, CHT inh, MEKK2wt PB1 HTS)
CC1CCCC(NC(=O)CCNC(=O)c2ccc(Br)cc2)C1C (configuration not stated)	CHT inh -5.1 (no result: MEKK2 mut-MEK5, MEKK3 PB1 HTS, MEKK2wt PB1 HTS) | CHT inh conf inactive | HEK293 CHT ctr inactive
CCOc1ccc(Nc2nc(N)c3ccccc3n2)cc1	CHT inh -5.8 | CHT inh conf 48% | HEK293 CHT ctr inactive
CCc1cc(C(=O)Cc2ccc(F)cc2)c(O)cc1O	CHT inh -5.6 | CHT inh conf 43% | HEK293 CHT ctr inactive
COc1ccc(/C(O)=C2/C(=O)C(=O)N(c3ccccn3)C2c2cccc(Cl)c2)cc1 (configuration not stated)	CHT inh -5.3 | CHT inh conf 59% | HEK293 CHT ctr inactive
CCCCS(=O)Cc1ccccc1 (configuration not stated)	none
Cc1cc(C)n(-c2nnc(Cl)c3ccccc23)n1	none
COc1cccc(-c2cc(C(=O)NN3CCOCC3)c3ccccc3n2)c1	CHT inh -10 | CHT inh conf inactive | HEK293 CHT ctr inactive
O=C(c1ccccc1)N1CCN(CCc2ccccc2)CC1	none
O=S(=O)(Cc1ccccc1)NCC1CCCN(Cc2ccc3nonc3c2)C1 (configuration not stated)	none
CC(=O)c1ccc(-c2cc([C@H]3[C@H]4C=CC[C@@H](C)[C@@H]4C(=O)N3Cc3ccccc3)ccc2F)cc1	none
Cc1cccc(N2CCN(C(=O)COc3cc(=O)n(C)c4ccccc34)CC2)c1C	CHT inh -13 | CHT inh conf 31% | HEK293 CHT ctr inactive
CCCc1ccc(Oc2c(-c3ccc(O)c(C)c3O)n[nH]c2C)cc1	none
Nc1ncnc2c1ncn2C1OC(C(=O)NC2CC2)C(O)C1O (configuration not stated)	CHT inh -5.1 (no result: MEKK2 mut-MEK5, MEKK3 PB1 HTS, MEKK2wt PB1 HTS) | CHT inh conf 44% | HEK293 CHT ctr inactive
COc1ccc(S(=O)(=O)Cc2ccc(C(=O)N3CCN(c4cccc(C)c4)C(C)C3)o2)cc1 (configuration not stated)	CHT inh -5.4 | CHT inh conf inactive | HEK293 CHT ctr inactive
Cc1cccc(C)c1OCc1cc(C(=O)N(C)Cc2nc3ccccc3[nH]2)no1	none
CC(=O)c1ccc(S(=O)(=O)N(C)C(C)CCc2ccco2)cc1 (configuration not stated)	CHT inh -5.6 | CHT inh conf 71% | HEK293 CHT ctr inactive
Nc1nc(CCl)nc(Nc2ccccc2)n1	none
O=C(N1CCCCC1)N1CCN(S(=O)(=O)c2ccccc2)CC1	none
O=C(NCc1ccccc1)c1cccnc1Sc1ccccc1	none
